Here are results for 20 compounds from PubChem BioAssay (EPA / NIEHS).

Values joined by “and” are separate entries in the source; they are usually repeats but may differ in a detail not shown here. Identical values can stand only once. Results filed as inconclusive are left out. Where a structure was tested more than once in an assay, its records may differ in their call. Active and inactive are the calls of the source. Rule for the calls, unless noted: active = hit-call score of the fitted dose curve at least 0.9, where 1 is the maximum; inactive = score below 0.9.

Assay [1] in a line: CCTE_Shafer_MEA_dev_mutual_information_norm: CCTE's Neural Network Formation Assay for Mutual Information Normalization, Shafer Lab (AID 2284091).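 For AC50: mutual information between electrodes summarised as area under curve across four recording days; potency is for a decrease in mutual information relative to DMSO.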 In outline:
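Rat cortical cultures, 48-well MEA, continuous exposure DIV 0–12 with full media/compound change DIV 5 and 9. Readout: inter-electrode mutual information, AxIS adaptive spike detection; AUC across DIV 5/7/9/12 recordings; DMSO baseline, negative fitting direction.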

The nature of assay [2]: CCTE_Shafer_MEA_dev_correlation_coefficient_mean: CCTE's Neural Network Formation Assay for Mean Correlation Coefficient, Shafer Lab (AID 2284093).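 For AC50: well mean pairwise spike train correlation integrated as AUC over recording days 5 to 12; potency fitted for loss of correlation relative to DMSO vehicle wells.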 The procedure, abridged:
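Extracellular firing from rat cortical networks on 48-well MEAs, DMSO-referenced, negative fitting direction. Compound present from plating to DIV12; mean pairwise correlation per well integrated over DIV5–12 recordings by trapezoidal AUC.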

The nature of assay [3]: UKN2_HCS_IMR90_neural_migration: University of Konstanz (UKN) Leist Lab Neural Crest Cell Migration Assay in human induced IMR90 Pluripotent Stem Cells (UKN2) (AID 2284204). The settings on record: actives raise or lower the signal. The procedure, abridged: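 iPSC-derived IMR90 neural crest cells on PLO/laminin/fibronectin were seeded around silicone stoppers; after stopper removal, migration in N2-S medium with EGF and FGF ran 24 h before 24 h chemical exposure. Calcein-AM/Hoechst high-content imaging; bidirectional fit versus DMSO.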

Assay [4] in a line: UKN4_HCS_LUHMES_neurite_outgrowth: University of Konstanz (UKN) Leist Lab Neurite Outgrowth Assay in human LUHMES cells (UKN4) (AID 2284206). The conditions noted are these: actives raise or lower the signal. In outline: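 Human LUHMES neuronal precursors, differentiated 2 days then replated without cAMP and GDNF, exposed to compounds for 24 h. Neurite area imaged by high-content microscopy after calcein-AM live staining; Hoechst H-33342 for viability; bidirectional fit versus DMSO.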

Assay [5] in a line: IUF_NPC1b_proliferation_BrdU_72hr: Leibniz Research Institute for Environmental Medicine (IUF) 72-hour Neural Progenitor Cell Bromodeoxyuridine (BrdU) Proliferation Assay (NPC1b) (AID 2284207). The procedure, abridged:
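hNPC spheres (primary, GW 16-19 fetal cortex), single sphere/well, EGF+FGF medium; 72 h compound, no renewal; BrdU pulse last 16 h; luminescent ELISA; activity vs DMSO baseline; growth-factor withdrawal as positive control.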

Assay [6] in a line: IUF_NPC1a_proliferation_area_72hr: Leibniz Research Institute for Environmental Medicine (IUF) 72-hour Neural Progenitor Cell Proliferation Area Assay (NPC1a) (AID 2284208). In outline:
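hNPC spheres (human fetal cortex, GW 16-19), one per poly-Hema U-bottom well; EGF+FGF medium; dosed day 0, no re-dosing; 72 h, 37C, 5% CO2; phase-contrast sphere area; DMSO = baseline; minus-GF = positive ctrl.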

The nature of assay [7]: IUF_NPC1_viability_72hr: Viability Assessment at 72 hours in the Leibniz Research Institute for Environmental Medicine (IUF) Neural Progenitor Cell Proliferation Assay (NPC1) (AID 2284209). The procedure, abridged: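 Single spheres (0.25-0.35 mm) of human fetal cortex-derived neural progenitor cells were grown in proliferation medium with EGF and FGF at 37C and 5% CO2. They were exposed for 72 h without renewal, and viability was read by alamar blue resorufin fluorescence.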

The nature of assay [8]: CCTE_Mundy_HCI_Cortical_Synap_Neur_Matur_NeuriteSpotCountPerNeuriteLength: CCTE's Synaptogenesis and Neurite Maturation Assay in rat cortical cells for Neurite Spot Count per Neurite Length, Mundy Lab (AID 2284210). The procedure, abridged:
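Rat primary cortical cultures, glia arrested with AraC at DIV 5, were dosed with media change at DIV 7 and fixed at DIV 12. Synaptophysin puncta per MAP2-labelled neurite length were quantified by high-content imaging versus DMSO.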

The nature of assay [9]: CCTE_Mundy_HCI_Cortical_Synap_Neur_Matur_BPCount: CCTE's Synaptogenesis and Neurite Maturation Assay in rat cortical cells for Branch Point Count, Mundy Lab (AID 2284211). The procedure, abridged: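 Rat primary cortical cultures, AraC added DIV 5; chemicals dosed DIV 7 through DIV 12. Fixed cells stained for MAP2, synaptophysin and Hoechst; neurite branch points counted by automated high-content imaging, fitted relative to DMSO.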

Assay [10] is described as follows: CCTE_Shafer_MEA_acute_LDH: CCTE's Lactate Dehydrogenase Assay for Cytotoxicity in the Neural Acute Assay, Shafer Lab (AID 2284086; active = hit-call score of the fitted dose curve at least 0.9, where 1 is the maximum;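 note: active means LDH release rises above DMSO vehicle level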). In outline: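 Medium from rat cortical neuron MEA cultures sampled right after the 40 min compound-exposure recording; released LDH measured by absorbance at 490 nm. Analyzed as signal gain relative to DMSO.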

With `CC(=NC#N)N(C)Cc1ccc(Cl)nc1`, the compound was classed as inactive in assay [1], in assay [2], in assay [3], in assay [4], in [6] and in assay [7]. Also, the compound was called inactive in [8] and in assay [9]. The AC50 in assay [5] is 385 nM (active).
Regarding `CCOP(=S)(OCC)SCCSCC`, the call in assay [10], in assay [1], in [2], in [5], in [6] and in assay [7] was inactive. Besides, the compound was called inactive in [8] and in [9].
`COc1cc(OC)nc(Sc2cccc(Cl)c2C(=O)O)n1`: the compound was classed as inactive in assay [10].
`CCOC(=O)CC(SP(=O)(OC)OC)C(=O)OCC` (configuration not stated): the compound was classed as inactive in assay [1], in [2], in assay [3], in assay [4], in assay [5] and in assay [6]. For the same compound, the outcome in [8] and in [9] was inactive. Also, in assay [7], the concentration at half-maximal activity (AC50) is 1.06 µM (active).
With `C[Si](Cn1cncn1)(c1ccc(F)cc1)c1ccc(F)cc1`, the outcome in [10] and in assay [2] was inactive. Besides, the AC50 in assay [1] was 1.61 µM (active).
With `CCOP(=O)(OCC)Oc1cc(C)nc(C(C)C)n1`, the compound was classed as inactive in assay [1], in assay [2], in [3], in assay [5], in assay [6] and in assay [7]. Further, the call in assay [8] and in assay [9] was inactive.
`C#CCC1=C(C)C(OC(=O)C2C(C=C(C)C)C2(C)C)CC1=O` (configuration not stated): in assay [10], the compound was classed as inactive. For the same compound, the half-maximal activity concentration (AC50) in assay [1] was 0.303 µM (active); in [2], 3 µM (active).
On to `CCCOCC(=Nc1ccc(Cl)cc1C(F)(F)F)n1ccnc1`, for which the compound was classed as inactive in assay [10].
For `CON=C(C(=O)OC)c1ccccc1CON=C(C)c1cccc(C(F)(F)F)c1`, the result in [10] and in [5] was inactive. Besides, the concentration at half-maximal activity (AC50) in assay [1] is 671 nM (active) and 812 nM (active); in assay [2] it was 941 nM (active) and 501 nM (active); in [3], 15.2 µM (active); in assay [6], 9.57 µM (active); in [7], 32.8 µM (active); in assay [8], 0.489 µM (active). In [9], the half-maximal activity concentration (AC50) was 446 nM (active).
Take `CC[C@H](C)[C@H]1O[C@]2(C=C[C@@H]1C)C[C@@H]1C[C@@H](C/C=C(\C)[C@@H](O[C@H]3C[C@H](OC)[C@@H](O[C@H]4C[C@H](OC)[C@@H](NC)[C@H](C)O4)[C@H](C)O3)[C@@H](C)/C=C/C=C3\CO[C@@H]4[C@H](O)C(C)=C[C@@H](C(=O)O1)[C@]34O)O2`: the compound was called inactive in assay [10]. For the same compound, the AC50 is 0.981 nM (active) and 1.87 nM (active) in assay [1]; 318 nM (active) and 15.9 nM (active) in assay [2]; 4.54 µM (active) and 1.96 µM (active) in assay [3]; 1.79 µM (active) in assay [4]; 25 µM (active) and 1.71 µM (active) in assay [5]; 5.17 µM (active) and 2.01 µM (active) in assay [6]. Further, the AC50 in assay [7] is 6.92 µM (active) and 2.51 µM (active); in [8], 587 nM (active) and 1 µM (active); in [9], 428 nM (active) and 668 nM (active).
On to `CC1=NNC(=O)N(/N=C/c2cccnc2)C1`, for which the compound was called inactive in assay [10], in assay [1], in [2], in assay [5], in [6] and in assay [7]. Also, the result in [8] and in assay [9] was inactive.
Take `CCOP(=O)(NC(C)C)Oc1ccc(SC)c(C)c1` (configuration not stated): the result in assay [10], in assay [1], in [2], in assay [3], in [6] and in assay [7] was inactive. For the same compound, the outcome in assay [8] and in assay [9] was inactive. Also, the AC50 in assay [1] is 36.3 µM (active); in [2] it was 90.9 µM (active); in assay [5], 27900 nM (active).
In the case of `CCOP(=O)(SC(C)CC)N1CCSC1=O` (configuration not stated), the result in assay [1], in assay [2], in assay [8] and in assay [9] was inactive.
For `CC(Oc1cccc(Cl)c1)C(=O)O` (configuration not stated), the compound was called inactive in [1] and in [2].
In the case of `COP(=O)(OC)C(O)C(Cl)(Cl)Cl` (configuration not stated), the half-maximal activity concentration (AC50) was 18.4 µM (active) and 3.54 µM (active) in assay [1]; 31.7 µM (active) and 15 µM (active) in [2]; 26800 nM (active) in assay [9]. In addition, the outcome in assay [5], in [6], in assay [7] and in assay [8] was inactive.
For `CNC(=O)ON=C(SC)C(=O)N(C)C`, the result in [10] was inactive.
On to `O=[N+]([O-])c1cc(C(F)(F)F)c(Cl)c([N+](=O)[O-])c1Nc1ncc(C(F)(F)F)cc1Cl`, for which the call in assay [10] and in assay [5] was inactive. In addition, the AC50 was 0.328 µM (active) in assay [1]; 0.65 µM (active) in assay [2]; 0.638 µM (active) in assay [3]; 7.56 µM (active) in [6]; 9.47 µM (active) in [7]; 1.06 µM (active) in assay [8]. Besides, in assay [9], the concentration at half-maximal activity (AC50) was 934 nM (active).
With `Nc1c(Cl)cc([N+](=O)[O-])cc1Cl`, the half-maximal activity concentration (AC50) in assay [10] is 0.0105 µM (active).
Regarding `CC(C)N(C(=O)SCC(Cl)=C(Cl)Cl)C(C)C`, the result in [10], in assay [5], in assay [6], in [7] and in assay [9] was inactive. Moreover, the AC50 in assay [1] is 15 µM (active); in assay [2], 15 µM (active); in assay [4], 15.9 µM (active); in [8], 25 µM (active).
With `CCOP(=S)(OCC)Oc1cc(C)nc(C(C)C)n1`, the AC50 is 50 µM (active) in [1], 50 µM (active) in assay [2] and 50000 nM (active) in assay [9]. Besides, the outcome in [1], in assay [2], in [5], in assay [6], in assay [7] and in assay [8] was inactive.
